Measured values as given in PubChem BioAssay AID504462 (Sanford-Burnham Center for Chemical Genomics, 2011).
Among all 340,000 compounds or so, about 1,700 (0.5%) were called active. No stated cut-off is given here; in the data, active means inhibition above about 40%; inactive means the rest. Only a selection was taken, and actives are over-represented in it overall.

target: Cysteine protease ATG4B (Homo sapiens) (UniProt Q9Y4P1); assay: ATG4B protease inhibitors, primary screen, biochemical, fluorescence, uHTS (AID 504462); conditions: ATG4B cleavage of LC3-PLA2, NBD-HPC fluorescence, 1 h; at 8.33 µM; hits give high values
Sequence (Q9Y4P1 whole entry, looked up): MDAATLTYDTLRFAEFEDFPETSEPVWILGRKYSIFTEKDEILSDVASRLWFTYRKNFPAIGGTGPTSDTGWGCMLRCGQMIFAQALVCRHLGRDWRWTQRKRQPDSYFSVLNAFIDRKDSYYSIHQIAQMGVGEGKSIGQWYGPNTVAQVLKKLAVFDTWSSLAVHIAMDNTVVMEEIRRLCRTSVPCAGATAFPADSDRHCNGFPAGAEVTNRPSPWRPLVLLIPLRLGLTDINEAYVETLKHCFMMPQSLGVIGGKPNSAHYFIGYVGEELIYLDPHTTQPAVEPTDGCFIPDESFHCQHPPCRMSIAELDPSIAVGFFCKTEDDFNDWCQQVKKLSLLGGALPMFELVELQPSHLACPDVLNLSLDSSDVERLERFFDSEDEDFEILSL

inhibition, inactive:
Cc1c(NC(=O)CCCOc2ccccc2)cccc1[N+](=O)[O-] -6.83%
Cc1ccc(Sc2cc(C(=O)c3ccccc3C(=O)O)ccc2[N+](=O)[O-])cc1 -10.7%
CCOc1cccc(/C=N/N2C(=O)CSC2=S)c1O -2.71%
C#CCOc1ccc(/C=C2/C(=O)NN(c3ccccc3)C2=O)cc1OC 3.6%
CCC(C)c1ccc(NC(=S)NCc2ccccn2)cc1 (stereo not given) 2.58%
CCn1c2c(c3ccc(OC)cc31)CCCC2=O -3.83%
S=C(Nc1ccccc1)Nc1ccc2ccccc2c1 -5.73%
CN(CC(=O)NCc1ccc(Cl)cc1)S(=O)(=O)c1cccs1 -5.56%
CCCc1nc2sc3c(c2c(=O)n1NC(=O)CCCl)CCCC3 10.3%
Cn1cc[n+](C)c1COc1ccc(C=O)cc1 6.27%
O=C(c1ccc(Cl)c([N+](=O)[O-])c1)N1CCN(c2ccccc2)CC1 -2.12%
Cc1ccc(N2CC(C(=O)NCCS(=O)(=O)N3CCN(c4ccccc4)CC3)CC2=O)cc1 (stereo not given) -5.93%
Cc1cccc(CC(=O)Nc2c3c(nn2-c2cccc(Cl)c2)CS(=O)C3)c1 (stereo not given) -6.51%
O=C(COC(=O)c1cccs1)NCc1cccs1 -10.9%
O=C(N/N=C\C1CC=CCC1)c1ccc(Br)o1 (stereo not given) -3.72%
CN(c1ccc(OCC(=O)NC2=NCCS2)cc1)S(=O)(=O)c1ccc(F)cc1 -9.32%
O=C(CNC(=O)c1ccccc1)NCC(=O)OCc1ccc(Cl)cc1 -3.69%
COc1nc(NC2CCCCC2)nc(N2CCCCCC2)n1 15.7%
CCNC(=S)Nc1cccc(Cl)c1C -7.76%
O=C(CSc1ncnc2c1oc1ccccc12)NC1CCCC1 -1.46%
COc1ccccc1S(=O)(=O)c1c(C)cc(C)[nH]c1=O -5.56%
CC1CN(Cc2ccccc2)C(=S)NC1=O (stereo not given) -11%
Cn1nc(C(C)(C)C)c(NC(=O)c2sccc2Cl)c1C(C)(C)C 8.72%
CN(C)S(=O)(=O)c1ccc(N/C=C(\[N+](=O)[O-])S(=O)(=O)c2ccccc2)cc1 0.88%
Cc1cccc(N2O[C@H]3C=CC2CCCC3)n1 -2.38%
CCOc1ccc(-n2c(SCC(=O)OC)nc3sc4c(c3c2=O)CCN(C)C4)cc1 5.88%
Fc1ccc2c(c1)C(c1cccnc1)=NNC(c1cccs1)=N2 -1.31%
CCC(=O)c1cc2c(cc1NC(=O)c1cccs1)OCCO2 -18.9%
NC(=O)Cn1cc(/C=N\NS(=O)(=O)c2ccccc2)c2ccccc21 3.11%
O=C(c1cnn(-c2ccc(Cl)cc2)c1)c1ccccc1O 14.8%
CC(Sc1nnc(-c2ccccc2F)n1C1CC1)C(N)=O (stereo not given) -8.94%
O=C(Nc1cc(S(=O)(=O)Nc2ccc(Cl)cc2)ccc1O)c1ccc(F)cc1F 13.4%
C[C@H](CO)N1C[C@H](C)[C@@H](CN(C)S(=O)(=O)c2ccc(F)cc2)Oc2c(NC(=O)Nc3ccccc3)cccc2C1=O -16.4%
NC(=O)C1CCN(C(=O)c2ccc(F)c(S(=O)(=O)N3CCOCC3)c2)CC1 0.71%
O=C(Nc1cccc(F)c1)NC1CCCCCCC1 14.1%
CC(C)(C)Cc1nnc(NC(=O)c2cc(-c3ccccc3)nc3ccccc23)s1 10.4%
Cn1cccc1C(=O)N1CCc2ccccc2C1 -0.25%
O=C(O)C1=NN(c2c(F)c(F)cc(F)c2F)C(=O)CC1 -1.19%
COC(=O)[C@@H](NC(=O)NCc1cccc(OC)c1)C(C)C -0.62%
O=C(c1ccc(OC2CCN(C(=O)c3cccnc3)CC2)cc1)N1CCCCCC1 19.9%
Cc1nn(Cc2ccccc2Cl)c(C)c1NC(=O)Cn1nc([N+](=O)[O-])c(Cl)c1C -0.32%
N#Cc1ccc(Oc2cc(C(F)(F)F)nc(-c3ccccn3)n2)cc1 -10.2%
C[C@@H]1ON(C)[C@H]2C[C@H]3c4cc(N5CCN(C)CC5)ccc4CCN3C(=O)[C@@H]12 -6.52%
O=S(=O)(Oc1ccccc1C(=S)N1CCOCC1)c1ccc(Cl)cc1 2.25%
Cc1cccc(C)c1OCC(=O)NC(Cc1c[nH]c2ccccc12)C(=O)O (stereo not given) 2.14%
CCn1nnc(NC(=O)c2cc(Cl)c(OC)c(Cl)c2)n1 -1.88%
Cc1ccccc1CCNC(=O)C1CCC(=O)N(Cc2ccc(Cl)cc2)C1 (stereo not given) 0.05%
O=C(Nc1cccn(Cc2ccccc2Cl)c1=O)NC1CCCCC1 -3.28%
COc1ccc(NC(=O)CC2SC(N3CCCCC3)=NC2=O)cc1OC (stereo not given) -1.9%
O=C1c2ccccc2C(=O)N1CCCc1nc(-c2ccccc2)no1 3.08%
O=C(NCc1cccc(CNC(=O)Nc2cccc(O)c2)c1)Nc1cccc(O)c1 27.4%
COc1ccc(-n2cnnc2SCC(=O)Nc2cccc([N+](=O)[O-])c2)cc1 -7.34%
Cc1ccc(CNC(=O)CSc2nnc3c(n2)[nH]c2ccc(F)cc23)cc1 -1.66%
S=C(NCCc1ccccc1)NCC1CCCO1 (stereo not given) -7.53%
CCOC(=O)c1cnn(Cc2ccccc2Cl)c1N -5.17%
O=C(c1noc2c1CCCC2)N1CCc2ccccc2C1 0.28%
Cc1cccc(C(=O)N2CCc3c([nH]c4ccccc34)C2CC(C)C)n1 (stereo not given) -9.03%
Fc1ccccc1CNC(=S)Nc1ccc(Cl)cc1 23.2%
O=C(Nc1nnc(SCc2c(Cl)cccc2Cl)s1)c1cccc([N+](=O)[O-])c1 7.45%
O=C(O)C1C2C=CC(C2)C1C(=O)NCc1ccccc1 (stereo not given) 1.32%
Cn1c2ccccc2c2c(C(=O)N3CCN(c4ccc(F)cc4)CC3)cn(C3CCCC3)c(=O)c21 -29.5%
CS(=O)(=O)C1=NN2C(=N)/C(=C\c3ccc(OCCOc4ccccc4)cc3)C(=O)N=C2S1 -1.7%
O=C(NCCc1ccco1)c1ccc(OCc2cn3ccccc3n2)cc1 -8.13%
CSC1=NCCN1C(=O)Cc1cccc2ccccc12 -4.14%
O=C1CN(C(=O)COc2c(Cl)cccc2Cl)c2ccccc2N1 -0.21%
CCc1ccccc1NC(=S)Nc1cc(OC)c(NC(=O)C(C)C)cc1OC 3.4%
COCCN1C=C2C(=O)C(C)(OC(=O)C3CCCC3)C(=O)C=C2C=C1c1ccsc1 (stereo not given) 2.63%
COc1ccc(/C=C2\SC(=O)N(CCC(=O)NC3CCS(=O)(=O)C3)C2=O)cc1 (stereo not given) 5.85%
CC1=CC2=NC(=O)/C(=C/c3coc4ccccc4c3=O)C(=N)N2O1 -5.2%
CCOc1ccc(CC(=O)NCCS(=O)(=O)N2CCN(c3ccccc3)CC2)cc1 -6.99%
CN(C)c1cc(N)c2ccccc2n1 (tested in a mixture with another compound) -6.07%
O=C(NCCCO)/C(=C\C=C\c1ccccc1)NC(=O)c1ccccc1Cl -7.32%

inhibition, active:
COC(=O)c1c(NC(=O)C2CC(C)=C(C)CC2C(=O)O)sc2c1CCCCC2 (stereo not given) 70.5%
O=C(NCc1ccccc1)[C@H]1C[C@@H]1[C@H](NP(=O)(c1ccccc1)c1ccccc1)c1ccccc1 55.2%
COc1ccc(/C=C2/SC(=O)N(CCCCCC(=O)Nc3ccccc3C(=O)O)C2=S)cc1 55.6%
Fc1cccc(Cl)c1CSc1ccc(-c2ccco2)nn1 41.7%
O=C1Nc2cc(Cl)c(Cl)cc2N(O)N1c1cc(Cl)cc(Cl)c1 42.3%
Cc1ccc(N=C2NC(=O)/C(=C/C=C/c3ccco3)S2)cc1C 47.9%
O=C(C(=O)N1CCc2ccccc2C1)c1c[nH]c2ccccc12 67%
COc1ccc2c(c1)CCc1c(C(=O)N3CCc4ccccc4C3)noc1-2 55.6%
O=C(O)CCn1cc(/C=C/C(=O)c2ccc(Cl)cc2)c(-c2cccc(Br)c2)n1 53.3%
Cc1cccc(NC(=S)NCCc2ccc(Cl)cc2)c1C 48.4%
COc1ccc(/C=C2\CCc3ccccc3C2=O)c(OC)c1OC 41.9%
CCN1CCN(c2c(Cl)cccc2NC(=O)c2ccc(Br)o2)CC1 56.4%
CCCc1[nH]nc2c1C(c1ccc(OC(=O)c3ccco3)cc1)C(C#N)=C(N)O2 (stereo not given) 69.2%
CC1=C/C(=N\S(=O)(=O)c2ccccc2)C(C(C)C)=CC1=O 66%
COc1ccc(Br)cc1C(=O)NC(=S)Nc1cc(-c2nc3ccccc3[nH]2)ccc1C 65%
NC(=O)c1sc2nc3c(c(-c4ccccc4)c2c1N)CCC3 42.3%
Cc1c(NC(=S)NCc2ccc(F)cc2)cccc1[N+](=O)[O-] 77.1%
Cc1ccc(Nc2ccc(C(N)=O)cc2[N+](=O)[O-])cc1 66.7%
